The test system of one assay is MKL-1. Kind of assay: qHTS assay to identify novel small-molecules to repurpose for Merkel cell carcinoma treatment (AID 1296009). Also: nearly all actives have a fitted effect of over 60% in size. The note with it: MCC and control cell lines, CellTiter-Glo viability, 72 h; series mostly up to 46 µM. The method, boiled down: (§1)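 Cells exposed to NPC (8-point) and MIPE (11-point) compound dilutions for 72 hr at 37 degree celsius; viability read by CellTiter-Glo luminescence, normalized to no-cell and DMSO in-plate controls.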

Another assay relates to MKL-2. The assay is described as above. The note with it: MCC and control cell lines, CellTiter-Glo viability, 72 h; series mostly up to 46 µM. An outline of the steps:
as §1

The subject of the next assay is UISO. The assay is described as above. To be noted: MCC and control cell lines, CellTiter-Glo viability, 72 h; series mostly up to 46 µM. An outline of the steps:
as §1

The subject of a further assay is WaGa. Described as above. To be noted: MCC and control cell lines, CellTiter-Glo viability, 72 h; series mostly up to 46 µM. An outline of the steps: as §1
Another assay relates to CAOV3. The assay is described as follows: Primary qHTS to identify gynecologic anti-cancer compounds using libraries of approved drugs and bioactive compounds (AID 1345084). Also: nearly all actives have a fitted effect of over 55% in size. To be noted: Gynecologic cancer cell panel viability, ATPlite luminescence, 48 h; series mostly up to 57.5 µM. An outline of the steps: (§2)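 Cell viability after 48 h drug treatment, ATPlite luminescence readout; five doses.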

The next assay concerns CASKI. Described as above. The note with it: Gynecologic cancer cell panel viability, ATPlite luminescence, 48 h; series mostly up to 57.5 µM. An outline of the steps:
as §2

The subject of the next assay is Es-2. Described as above. To be noted: Gynecologic cancer cell panel viability, ATPlite luminescence, 48 h; series mostly up to 57.5 µM. The method, boiled down: as §2
A further assay has as its system HeLa. The description is as above. The note with it: Gynecologic cancer cell panel viability, ATPlite luminescence, 48 h; series mostly up to 57.5 µM. An outline of the steps:
as §2

The subject of the next assay is Hek293T. Described as above. The note with it: Gynecologic cancer cell panel viability, ATPlite luminescence, 48 h, control line for the selectivity index; series mostly up to 57.5 µM. An outline of the steps:
as §2

A further assay concerns JEG-3. The description is as above. To be noted: Gynecologic cancer cell panel viability, ATPlite luminescence, 48 h; series mostly up to 57.5 µM. An outline of the steps:
as §2

In another assay the test system is OV90. The assay is described as above. The note with it: Gynecologic cancer cell panel viability, ATPlite luminescence, 48 h; series mostly up to 57.5 µM. The method, boiled down: as §2
For a further assay, the system named is SKOV3. The assay is described as above. The note with it: Gynecologic cancer cell panel viability, ATPlite luminescence, 48 h; series mostly up to 57.5 µM. The method, boiled down: as §2
Another assay relates to astro. Kind of assay: Drug repurposing screens with cells derived from glioblastoma tumor samples (AID 1345199). Also: nearly all actives have a fitted effect of over 40% in size. As to activity, negative = cell killing: % is scaled to controls: 0 for no effect and ±100 for the full control effect. To be noted: viability, ATP luminescence, 48 h; series mostly up to 45.9 µM. The method, boiled down:
(§3)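 Four patient lines of CD133+ GBM neurospheres were screened at several concentrations; hits were retested in those lines plus three slower-growing GBM lines, using 48-hour treatment and ATP-based viability.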

Another assay concerns C33A. The assay is described as follows: Primary qHTS to identify gynecologic anti-cancer compounds using libraries of approved drugs and bioactive compounds (AID 1345084). Also: nearly all actives have a fitted effect of over 55% in size. To be noted: Gynecologic cancer cell panel viability, ATPlite luminescence, 48 h; series mostly up to 57.5 µM. An outline of the steps:
as §2

In another assay the test system is PA-1. The assay is described as above. To be noted: Gynecologic cancer cell panel viability, ATPlite luminescence, 48 h; series mostly up to 57.5 µM. The method, boiled down: as §2
In the next assay the test system is Tov-21-G. Described as above. The note with it: Gynecologic cancer cell panel viability, ATPlite luminescence, 48 h; series mostly up to 57.5 µM. The method, boiled down:
as §2

The next assay has as its system Tov112D. The description is as above. The note with it: Gynecologic cancer cell panel viability, ATPlite luminescence, 48 h; series mostly up to 57.5 µM. The method, boiled down: as §2
The nature of assay [1]: Drug repurposing screens with cells derived from glioblastoma tumor samples (AID 1345199). Also: nearly all actives have a fitted effect of over 40% in size. As to activity, negative = cell killing: % is scaled to controls: 0 for no effect and ±100 for the full control effect. The note with it: GBM patient neurospheres viability, ATP luminescence, 48 h. An outline of the steps:
as §3

Assay [2] in a line: qHTS assay to identify inhibitors of the type 1 interferon - major histocompatibility complex class I in skeletal muscle: Counter screen cell viability and HiBit confirmation (AID 1347412). Also: nearly all actives have a fitted effect of over 60% in size. To be noted: iHSKM muscle cells + IFN-b, HiBiT or CellTiter-Glo, 24 h. The method, boiled down:
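Human myoblast knock-in line, 4.0 ng/ml IFN-beta stimulation, 24 h compound treatment. Endpoints: HiBiT lytic luminescence (HLA-B level) and CellTiter Glo (ATP). Dosing 12 concentrations, 3-fold steps, 46 uM highest final.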

Where [3] appears, read: at 45.9 µM (top of the series), tumour line B.
Setting [4] is: at 46.1 µM (top of the series), tumour line C.

Several values for one entry are separate records, joined by “and”; a condition that tells them apart may be missing. Identical values can stand only once. Results filed as inconclusive are left out. More than one record can exist for a structure, and the calls need not agree. Activity calls are given as the source filed them. Calls follow the shape of the dose curve; as a rule, active = well fitted curve in the direction sought with a large enough effect; inconclusive = small, poorly fitted or top-dose-only effect, or another doubt; inactive = no such curve, though single readings can be large; an effect the other way counts as inactive or inconclusive. Peptide text beside a SMILES is read from it.
Potency is read from the fitted curve at half-maximal effect.

On to `CCN(CC)C(=S)SSC(=S)N(CC)CC`, for which the Potency with MKL-1 was 1.18 µM (active) and 62.4 nM (active) and 422 nM (active); in the assay on MKL-2, 1.32 µM (active) and 44.2 nM (active) and 531 nM (active); with UISO, 1.05 µM (active) and 70 nM (active) and 473 nM (active); with WaGa, 0.935 µM (active); with CAOV3, 7.08 µM (active); with CASKI, 35.5 µM (active) and inactive. In addition, the Potency in the assay on Es-2 was 15.8 µM (active); in the assay with Hek293T, 8.91 µM (active); in the assay with JEG-3, 28.2 µM (active); in the assay with OV90, 4.47 µM (active); with SKOV3 it was 631 nM (active) and 1.41 µM (active); with astro it was 63.1 µM (active). Moreover, in the assay on HeLa, the Potency result was “inactive”.

Regarding `COC(=O)[C@H](Cc1ccccc1)NC(=O)[C@@H](N)CC(=O)O` (H-Asp-Phe-OMe), the Potency result with MKL-1, with MKL-2, in the assay on UISO, with WaGa, with C33A and with CAOV3 was “inactive” in each case. The Potency entry in the assay on CASKI, with Es-2, in the assay with HeLa, in the assay with Hek293T, with JEG-3 and with OV90 was “inactive” each time. For the same molecule, the Potency result in the assay with PA-1, with SKOV3, in the assay with Tov-21-G, in the assay with Tov112D and with astro was “inactive” each time. Besides, the activity, negative = cell killing is -10.7% (inactive) and -0.538% (inactive) in assay [1] (setting [3]); -6.33% (inactive) and -21.9% (inactive) in assay [1] (at 45.9 µM (top of the series), tumour line D); -19.7% (inactive) and -4.06% (inactive) in assay [1] (setting [4]).

For the molecule `c1ccc2[nH]c(-c3cscn3)nc2c1`, the Potency entry in the assay with MKL-1, in the assay with MKL-2, in the assay on UISO, in the assay on WaGa, with C33A and in the assay with CAOV3 was “inactive” each time. Also, the Potency entry in the assay on HeLa, in the assay with JEG-3, in the assay with OV90, with PA-1, in the assay with SKOV3 and with Tov-21-G was “inactive” each time. Moreover, the Potency result with Tov112D was “inactive”. For the same molecule, the activity, negative = cell killing in assay [1] (setting [3]) is -26.3% (inactive); in assay [1] (setting [4]), 7.08% (inactive).

In the case of `O=C(NCC1CCCCN1)c1cc(OCC(F)(F)F)ccc1OCC(F)(F)F` (centres undefined), the Potency result in the assay with MKL-1, with MKL-2, in the assay on UISO, in the assay with WaGa, in the assay on C33A and with CAOV3 was “inactive” each time. Moreover, the Potency entry in the assay on CASKI, in the assay with Es-2, in the assay on HeLa, in the assay on Hek293T, with JEG-3 and in the assay with OV90 was “inactive” throughout. The Potency result in the assay on PA-1, in the assay on Tov-21-G and in the assay with Tov112D was “inactive” throughout. Also, the activity, negative = cell killing in assay [1] (at 46 µM (top of the series), tumour line A) is 20.5% (inactive); in assay [1] (setting [4]), -6.86% (inactive).

Consider `CCN(CC)CCOc1ccc(Nc2ncc3cc(-c4c(Cl)cccc4Cl)c(=O)n(C)c3n2)cc1`, for which the Potency with MKL-1 was 1.32 µM (active); in the assay with MKL-2, 5.26 µM (active); in the assay with UISO, 5.26 µM (active); with WaGa it was 2.96 µM (active); in [2] (HiBiT), 557 nM (active) and 883 nM (active); in assay [2] (Viability) it was 12.5 µM (active) and 2.79 µM (active).

As to `CCN(CC)CCOc1ccc(Cc2ccccc2)cc1`, the Potency entry in the assay with MKL-1, in the assay with MKL-2, in the assay with UISO, with WaGa, in the assay with C33A and in the assay with CASKI was “inactive” each time. The Potency entry with Es-2, in the assay on HeLa, in the assay on Hek293T, with JEG-3, with Tov-21-G and in the assay on Tov112D was “inactive” each time. The Potency in the assay on astro was 22.4 µM (active).
